Bioassay records: PubChem BioAssay, several laboratories
bovine MsrA act: bovine methionine sulfoxide reductase A activation; 0.3% of 360,000 active; purified bovine MsrA, absorbance read-out; activation, % at 10.6 µM; in the data active = activation above about 7.5%;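 also: 0% = vehicle and 100% = reference activator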
GC-A act: GC-A (human) enzyme activation; P16066; HEK293 GC-A cells, cGMP TR-FRET, EC30 ANP; 0% at EC30 ANP, 100% saturating ANP; activation, % at 10 µM; 0.14% of 370,000 active; in the data active = activation above about 40%
MsrA inh: bovine MsrA inhibition | 0.75% of 360,000 active | purified bovine MsrA, absorbance read-out | inhibition, % at 15.5 µM; in the data active = inhibition above about 4.5%;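 also: 0% = vehicle wells with enzyme and 100% = reference inhibitor wells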
GC-B act: GC-B (human) receptor activation; activation, % at 10 µM; P20594; 0.11% of 370,000 active; AID 1920062; HEK293-GC-B cells, CNP EC30, cGMP TR-FRET; 0% at EC30 CNP, 100% saturating CNP;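 active = activation at 10 µM reaching about 35% in either raw or pattern-adjusted values, limit read from the data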
Target sequence (P20594 whole entry, looked up): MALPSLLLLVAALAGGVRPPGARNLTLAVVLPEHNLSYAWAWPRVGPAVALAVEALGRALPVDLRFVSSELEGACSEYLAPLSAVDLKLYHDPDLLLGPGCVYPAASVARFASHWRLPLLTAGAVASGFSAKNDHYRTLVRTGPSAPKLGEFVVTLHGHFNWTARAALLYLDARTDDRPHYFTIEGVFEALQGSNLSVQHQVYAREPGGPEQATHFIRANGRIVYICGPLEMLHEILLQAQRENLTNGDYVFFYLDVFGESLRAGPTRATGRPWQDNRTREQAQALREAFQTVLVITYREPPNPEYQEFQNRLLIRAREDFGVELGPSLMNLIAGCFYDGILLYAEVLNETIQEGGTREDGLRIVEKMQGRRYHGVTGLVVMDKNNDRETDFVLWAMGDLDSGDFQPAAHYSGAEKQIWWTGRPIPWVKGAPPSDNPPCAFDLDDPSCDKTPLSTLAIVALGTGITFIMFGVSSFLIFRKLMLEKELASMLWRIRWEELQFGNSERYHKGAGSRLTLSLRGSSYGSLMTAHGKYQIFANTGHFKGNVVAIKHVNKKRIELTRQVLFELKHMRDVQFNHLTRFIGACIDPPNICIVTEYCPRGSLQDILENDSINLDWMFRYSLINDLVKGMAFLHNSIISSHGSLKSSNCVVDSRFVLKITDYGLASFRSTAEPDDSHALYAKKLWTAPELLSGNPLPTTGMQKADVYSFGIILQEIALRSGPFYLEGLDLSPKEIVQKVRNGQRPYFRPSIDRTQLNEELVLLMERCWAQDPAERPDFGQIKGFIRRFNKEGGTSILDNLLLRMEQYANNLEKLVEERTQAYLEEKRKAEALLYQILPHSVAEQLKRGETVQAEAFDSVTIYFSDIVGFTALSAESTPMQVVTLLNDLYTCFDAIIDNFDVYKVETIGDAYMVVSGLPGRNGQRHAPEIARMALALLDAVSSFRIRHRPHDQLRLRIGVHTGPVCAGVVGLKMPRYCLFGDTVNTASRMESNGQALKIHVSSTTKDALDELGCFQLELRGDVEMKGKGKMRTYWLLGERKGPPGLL
MsrA act confirm: confirmation of bovine methionine sulfoxide reductase A activators; shares compounds with bovine MsrA act; purified bovine MsrA, absorbance read-out; activation, % at 10.6 µM; 12% of 1,000 active; in the data active = activation above about 4%;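 also: enzyme coupled to thioredoxin and thioredoxin reductase with NADPH; 0% = vehicle wells and 100% = reference activator wells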
Starred values were filed as active, the others as inactive; x = not tested or not shown. An excerpt weighted towards active compounds, which were near 1.2% of everything screened.

SMILES	bovine MsrA act	GC-A act	MsrA inh	GC-B act	MsrA act confirm
CC(c1ccccc1)n1cc(C(=O)NCCCN2CCCC2)nn1 (configuration not stated)	x	2	x	6	x
Cc1nc(-c2ccccc2)[nH]c(=O)c1Oc1ccc(Cl)cc1Cl	-1	4	1	3	x
Cc1nc2c(nc1C)C(=O)c1ccccc1C2=O	13*	9	1	-5	8.4*
O=C(COC(=O)c1cccs1)Nc1cccc(S(=O)(=O)NC2=NCCCCC2)c1	2	5	2	11	x
Brc1ccccc1OCCN1CCOCC1	9.5*	-2	-1	1	-3
Cc1[nH]c(=S)sc1Cc1ccc(Cl)c(Cl)c1	x	-1	0	3	x
Cc1ccc(-n2sc3ccccc3c2=O)cc1	13*	4	0	16	2
O=C1CN(C(=O)C2CCCCC2)C=CN1CCc1ccccc1Br	x	-1	x	-9	x
Clc1ccccc1N=Nc1ccccn1	34*	2	0	-1	0
COc1ccc(NC(=S)N/N=C2\CC(C)(C)Oc3ccc(O)cc32)cc1	0	-2	2	-9	x
O=C(Nc1nc2ncccn2c1-c1ccc(F)cc1)c1ccccc1	x	5	x	0	x
COc1ccc2nc(NN=Cc3cccc(C)n3)cc(C)c2c1	x	3	2	2	x
CSc1nc2nccc(/C=C\c3ccccc3)n2n1	-3	0	4.9*	-1	x
CC1CCN(CCCNC(=O)c2coc3nc4ccccc4nc23)CC1	9.0*	-1	1	1	-2
COc1ccc(C(C)(O)c2nc(-c3cccc(C(F)(F)F)c3)cs2)cc1 (configuration not stated)	9.8*	-1	1	-6	2
CC(C)N(C(=O)CSc1ncnc2sc(-c3ccccc3)cc12)C(C)C	9.1*	-3	0	-11	0
O=C(O[C@H]1CC[C@@]23CCCN2C(=O)CCC[C@H]3C1)N1CCCC1	x	2	x	-2	x
c1ccc(-c2nc(NC3CC3)nc(-n3ccnc3)n2)cc1	14*	-28	0	-19	-2
COc1ccc(-c2noc(CSc3nnc(-c4ccncc4)n3-c3ccc(F)cc3)n2)cc1OC	18*	-2	2	-6	0
OC(c1ccc(F)c(F)c1)c1nc(-c2ccc3ccccc3c2)cs1 (configuration not stated)	9.2*	-2	-1	1	1
Cn1nc(C(=O)OCC(=O)Nc2cc(Cl)ccc2C#N)c2ccccc2c1=O	10*	-4	0	2	-3
CCCC[C@H](C(=O)N(C)c1cccc(OC)c1)[C@@H](O)c1ccc(Cl)cc1	x	-29	x	-22	x
O=C(CSc1ncnc2c1oc1ccccc12)Nc1cccc(C(F)(F)F)c1	8.8*	-7	0	-1	-2
S=c1nccc(-c2ccc(Cl)cc2)[nH]1	8.3*	3	1	2	4
CC(=O)N1C[C@@H](CO)[C@@H](N(C)C(=O)Nc2cccc3ccccc23)C[C@H]1c1ccccc1	x	4	-1	8	x
SMILES	bovine MsrA act	GC-A act	MsrA inh	GC-B act	MsrA act confirm
CCCS(=O)(=O)c1c(S(=O)(=O)CCC)c2ccc(C(N)=O)cn2c1C(=O)c1ccccc1	1	35	0	42*	x
COc1cc(Cl)nn(-c2ccccc2)c1=O	-4	-1	1	-1	x
O=C(Nc1cccnc1Cl)c1cccs1	17*	-1	-1	-6	-1
O=C(Cc1ccccc1)N/N=C/c1ccc([N+](=O)[O-])s1	7.9*	4	2	1	1
COc1ccc(N(CC(=O)NCc2cccnc2)S(=O)(=O)c2ccccc2)c(OC)c1	13*	-3	0	-9	-1
COc1ccc(C(=O)N/C(=C\c2cn(S(=O)(=O)N(C)C)c3ccccc23)C(=O)NCCN2CCOCC2)cc1OC	-1	6	0	8	x
N#CC1=C(N)Oc2cc(O)ccc2C1c1ccc(Br)s1 (configuration not stated)	-3	75*	0	-6	x
S=c1[nH]nc2ccc3ccccc3n12	11*	2	2	-10	2
Cc1ccc(Cc2c(-c3ccc(Br)cc3)nc3cc(C)ccn23)cc1	-3	34	0	46*	x
Cc1[nH]c2ccccc2c1CC(=O)O	13*	2	1	5	-2
C[C@]12c3[nH]c4cc(-c5ccco5)ccc4c3CCN1C(=O)[C@@H](CC(=O)NCCC1=CCCCC1)C[C@@H]2C(=O)N1CCCCC1	8.3*	-6	1	1	-3
Nc1ncnc2nc(SCc3ccccc3)[nH]c12	7.8*	0	0	5	0
Cc1ccc(S(=O)(=O)N(CC(=O)Nc2ccccc2C(=O)O)c2ccccc2)cc1	7.8*	1	2	6	-3
COc1ccc(C(=O)N/C(=C\c2ccccc2)C(=O)N2CCOCC2)cc1	-2	-1	0	1	x
O=C(CCN1CCC2CCC(C2)C1)c1ccccc1 (configuration not stated)	-4	53*	-1	-6	x
COc1ccc(C(=O)Nc2ccc(Cl)cc2C(=O)NCc2ccco2)cc1OC	-1	33	1	39*	x
CCn1nc([N+](=O)[O-])c2c(-c3nc4ccccc4o3)c(N)n(CCCOC)c2c1=O	-7	46*	1	5	x
Cc1ccccc1C(=O)NC1CCCCN(Cc2cccc(F)c2)C1=O (configuration not stated)	x	1	x	1	x
Clc1ccc(-c2ccn[nH]2)cc1	-3	1	1	-1	x
Cc1nn(CCC(=O)NNC(=S)Nc2cccc(Cl)c2)c(C)c1[N+](=O)[O-]	11*	2	0	1	0
Cc1cc(C)cc(N(CC(=O)Nc2ccccc2C(=O)N2CCOCC2)S(C)(=O)=O)c1	9.2*	-1	-1	2	-2
S=c1[nH]nc(-c2ccncc2)n1Cc1ccccc1	8.5*	-1	1	0	1
Cc1cccc(NC(=O)c2sc3nc(N)c(C#N)cc3c2N)c1	-8	15	4.6*	-2	x
COc1ccc(NC(=O)/C(=C/c2cccs2)NC(=O)c2ccco2)cc1	-9	4	2	2	x
Cc1cc(CN(C)C(=O)c2ccc(OC3CCN(CCc4ccccc4)CC3)cc2)on1	11*	-3	-1	0	1
